Measured values from PubChem BioAssay (NCATS).
Inconclusive results are not listed. A call without a number means that no potency is given here. Values without a mark were called inactive. Active and inactive are the calls of the source. Calls come from the whole dose curve; as a rule, active = well fitted activation curve with a large enough effect; inconclusive = small, poorly fitted or top-dose-only effect; inactive = no such curve, though single readings can be large or run the other way. Square brackets hold non-standard residues; d marks the D form. Peptide text beside a SMILES is read from it. * marks the point of attachment. ξ: configuration not given here. Hexanoyl = CCCCCC(=O)*; ξL = CC(C)CC(N)C(=O)O

Test: Redox Reaction Profiling qHTS: Assay Interference Panel against the NCATS CANVASS Library (AID 1347401)
Conditions: resazurin-DTT redox cycling, fluorescence, 15 min; series mostly up to 57.1 µM
From the text: Natural products and their derivatives continue to be wellsprings of nascent therapeutic potential. However, many laboratories have limited resources for biological evaluation, leaving their previously isolated or synthesized compounds largely or completely untested. To address this issue, the Canvass library of natural products was assembled (https://tripod.nih.gov/canvass), in collaboration with academic and industry researchers, for quantitative high-throughput screening (qHTS) across a diverse set of cell-based and biochemical assays. The pure (>85% purity by liquid chromatography/mass spectrometry [LC/MS]) Canvass library of 346 natural products were submitted by 45 academic laboratories and companies around the world. We collected pure natural products to circumvent deconvolution and structure elucidation due to time and resource limitations. The library was formatted into 1536-well plates and evaluated in 50 qHTS (in an 11-pnt concentration series) bioassays with broad scope of disease-relevant mechanisms. The resulting data set from 50 different assays was then systematically analyzed to identify overall trends and specific natural products with interesting biological activities. Reported herein are the results of each individual qHTS and their corresponding assay protocol. This profiling assay measures the resazurin-to-resorufin redox reaction in the presence of DTT and compound, and serves as a useful surrogate assay for measuring potential compound redox liability National Center for Advancing Translational Sciences (NCATS), Rockville, MD National Institute of Health (NIH), Bethesda, Maryland
Redox Profiling assay protocol: 1. In a black-solid bottom, medium binding, 1536-well plates (Greiner 789176), 4 uL of [1x] 5uM Resazurin + 200 uM DTT + buffer (50 mM HEPES pH 7.3 + 50 mM NaCl) was dispensed (into columns 1 - 48, rows 1 - 32) using a BioRAPTR FRD dispenser (Beckman Coulter). 2. 23 nL of compounds were pin transferred into the assay plates (columns 5 - 48) using the Kalypsis pin tool (Wako USA) equipped with a 1536-well pin heads. This yields a final concentration range of 0.002 - 127 uM. Control compound Chloranil (NCGC00091254-06) was also pinned (23 nL) into column 2, rows 1 - 32 (working concentration 10 mM, 1:2 dilution; 16 points titrations; n = 2). The final concentration range for the Chloranil was 0.002 to 57.2 uM. For 100% activation control, a single dose of 23 nL Chloranil (350 uM working concentration) was pinned to columns 3 and 4, rows 1-32 for a final concentration of 2 uM. 3. The assay plates were centrifuged for 15 seconds at 1000 rpm. 4. An initial fluorescence readout was obtained using the ViewLux plate reader (PerkinElmer) using a 525 nm excitation and a 598 nm emission filters. 5. The assay plates were incubated for 15 minutes in the dark. 6. After incubation, the final fluorescence readout was obtained using the ViewLux plate reader (PerkinElmer) using a 525 nm excitation and a 598 nm emission filters.
Potency is the fitted concentration of half-maximal effect.

| Structure (SMILES) | Potency | activation (redox signal) |
| --- | --- | --- |
| C/C=C/c1cc2c(c(=O)o1)C(=O)[C@@H](O)[C@H](C)O2 | inactive |  |
| COc1ccc(-c2oc3cc(OC)cc(OC)c3c(=O)c2O)cc1 | inactive |  |
| C/C=C1/CN2C3CC1C1C=CC(=O)N4c5ccccc5[C@@]3(C[C@@H]2C2=C[C@H]3C5CC6N(CC[C@@]67c6ccccc6N(C2=O)[C@@H]37)C/C5=C/C)[C@H]14 (stereo not given in full) | inactive |  |
| COc1c(O)cc2c(c1O)C(=O)c1c(coc1C)C2=O | 24.1 µM (active) |  |
| O=Cc1ccc2n1C[C@]1(OC2)O[C@H](CO)[C@@H](O)[C@@H]1O | inactive |  |
| COc1ccc([C@@H]2CC(=O)c3c(cc(O)c(C/C=C(\C)CCC=C(C)C)c3O)O2)cc1 |  | -16.9% [at 11.4 µM] |
| C=C1CC[C@@H](Br)C(C)(C)[C@]12CC=C(C)C(=O)C2 | inactive |  |
| C=CC(CCCCC)C1C(=O)NC(=O)C1C(=O)C1C2C(C)CC(C(=O)O)CC2CC1(O)C(=O)/C=C/C (stereo not given) | inactive |  |
| COc1cc2ccc(=O)oc2c(O)c1O[C@@H]1O[C@H](CO)[C@@H](O)[C@H](O)[C@H]1O | inactive |  |
| CCC(=O)N[C@@H](C[C@H](C)C(Cl)(Cl)Cl)C(=O)N1C(=O)C=C(OC)[C@@H]1CC(C)C | inactive |  |
| C=C1C[C@]23C=CC(=O)[C@@](C)(CCCC(C)C(=O)N[C@@H](CO)C(=O)O)[C@@H]2C[C@@H]1CC3 (stereo not given in full) | inactive |  |
| COc1c(O)cc(O)c2c(=O)cc(-c3ccccc3)oc12 | inactive |  |
| CN1CCc2cc3c(c4c2C1(C)C(=O)c1cc(O)ccc1-4)OCO3 (stereo not given) | inactive |  |
| CC(C)[C@]12CC[C@@]3(C)[C@H](C)CC[C@H](O)[C@@]3(CC1)c1cc3c(cc12)[nH]c1ccccc13 | inactive |  |
| CC(C)=CC[C@H]1C[C@@]2(CC=C(C)C)C(=O)[C@](CC=C(C)C)(C(=O)C(C(=O)c3ccccc3)=C2O)C1(C)C | inactive |  |
| COc1cc(C2C3=C(Cc4cc5c(cc42)OCO5)C(=O)OC3)cc(OC)c1OC (stereo not given) | inactive |  |
| C=C[C@]1(C)CC[C@@H]([C@H](C)C(=O)/C=C/C(C)(C)O)O1 | inactive |  |
| C=C1CCC2C(C)(C(=O)O)CCC(CC/C(C)=C/C(=O)NC(CCC(N)=O)C(=O)O)[C@@]2(C)C1 (stereo not given in full) | inactive |  |
| O[C@H]1C=C2[C@H]3CN(Cc4cc5c(cc43)OCO5)[C@H]2C[C@@H]1O | inactive |  |
| O[C@H]1c2ccccc2-c2c3c(cc4c2[C@@H]1NCC4)OCO3 | 19.2 µM (active) |  |

| Structure (SMILES) | Potency | activation (redox signal) |
| --- | --- | --- |
| O=c1cc(-c2ccc(O)c(O)c2)oc2cc(O[C@@H]3O[C@H](CO)[C@@H](O)[C@H](O)[C@H]3O)cc(O)c12 | inactive |  |
| COc1cc2c(cc1OC)[C@@H](c1ccc3c(c1)OCO3)C(C)[C@@H](C)C2=O (stereo not given in full) | inactive |  |
| O=C1CC2OCC=C3CN4C5CC3C2[C@@H]2N1c1ccccc1[C@]52C[C@@H]4C1=C[C@H]2C3CC4N(CC[C@@]45c4ccccc4N(C1=O)[C@@H]25)C/C3=C/CO (stereo not given in full) | inactive |  |
| CC(C)=CCC/C(C)=C/Cc1cc([C@@H]2CC(=O)c3c(cc(O)c(CC=C(C)C)c3O)O2)ccc1O | inactive |  |
| COc1cc2c(c(O)c1O)C(=O)c1c(coc1C)C2=O | 0.764 µM (active) |  |
| CCCCCC(=O)N[C@@H](CC(C)C)C(=O)N[C@H](C=O)CCC(=O)O (Hexanoyl-Leu-Glu-aldehyde) | inactive |  |
| CC[C@@H](C)[C@H]1NC(=O)C(CC(C)C)NC(=O)[C@@H](CC(C)C)NC(=O)[C@H](Cc2c[nH]c3ccccc23)NC(=O)CNC(=O)[C@@H](CC(N)=O)NC1=O (stereo partly drawn) (cyclo(GW[dL][ξL][dI][dN])) | inactive |  |
| COC(=O)c1cccc2oc(-c3cccc4oc(-c5c(C)cccc5O)nc34)nc12 | inactive |  |
| C/C=C/C1C=CC2CC(C)CC(C)C2C1C(=O)CC(=O)NC(CO)C/C=C/CCCCC (stereo not given) | inactive |  |
| C=CC(C)(C)C(=O)[C@@H](C)[C@@H]1CC[C@@](C)(C=C)O1 | inactive |  |
| COc1cc(O)c(C(=O)[C@@H]2[C@H](CC=C(C)C)C(C)=CC[C@H]2c2ccccc2)c(O)c1 | inactive |  |
| C/C(=C\[C@H](C)C(=O)C[C@H](O)CC1CC(=O)NC(=O)C1)[C@@H]1OC(=O)CCCC/C=C/C[C@@H](O)[C@@H]1C | inactive |  |
| CN1C(=O)C(=O)N2C(=C[C@]3(c4c[nH]c5ccccc45)c4ccccc4N[C@H]23)C1=O | inactive |  |
| CC[C@H](O)CCCCC[C@@H]1NC(=O)[C@H]2CCCCN2C(=O)[C@H]([C@H](C)CC)NC(=O)[C@H](Cc2cn(OC)c3ccccc23)NC1=O | inactive |  |
| C[C@H]1C=C[C@H]2CCCC[C@@H]2[C@H]1C(=O)[C@H]1CC2=C(C(=O)O)CCN2C1=O | inactive |  |
| CC(=O)N[C@H](C)c1nc(/C=C/C=C/C(=O)CC2CC(=O)CC[C@]2(C)O)cs1 (stereo not given in full) | inactive |  |
| COc1ccc([C@@H]2c3cc4c(cc3C(=O)[C@H](C)C2C)OCO4)cc1OC (stereo not given in full) | inactive |  |
| CC[C@H]1[C@H](C)[C@H](c2cc(OC)c(OC)cc2OC)[C@@H](C)[C@H](c2cc(OC)c(OC)cc2OC)[C@@]12C=C(OC)C(=O)C=C2OC | inactive |  |
| CC[C@@H]1C[C@@]2(CC)OC(=O)[C@@]3(CC)[C@H](CC)[C@@H]1[C@@H]23 | inactive |  |
| CO[C@@H](C[C@@H](C)[C@@H](O)/C=C/C=C/CNC(=O)C(C)(C)[C@H](O)\C(C)=C/C=C\C=C\Cc1cnco1)[C@]1(O)[C@@H](C)C(=O)N(C)[C@@]12COC2=O | inactive |  |
